Here are results for 3 compounds from PubChem BioAssay (EPA / NIEHS).

Active and inactive are the calls of the source. Rule for the calls: active = hit-call score of the fitted dose curve at least 0.9, where 1 is the maximum; inactive = score below 0.9.

What all share (conditions): mRNA level, 48 h; actives raise or lower the signal
Read-out in assay [1]: Broad substrate specificity ATP-binding cassette transporter ABCG2 (Homo sapiens) (UniProt Q9UNQ0)
The experiment in a line: LTEA_HepaRG_ABCG2: Life Technologies and Expression Analysis (LTEA) Assay for ABC Transporter (ABCG2) using HepaRG (AID 2283465). The procedure, abridged: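 Differentiated HepaRG cells were exposed for 48 h in serum-free induction medium to 8 half-log concentrations, top 100 uM, in 0.5% DMSO. ABCG2 mRNA was measured by qRT-PCR, normalized to ACTB, GAPDH and POLR2A, with bidirectional fitting versus DMSO.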

Read-out in assay [2]: ATP-citrate lyase (ACLY), ACLY (gene 47)
The experiment in a line: LTEA_HepaRG_ACLY: Life Technologies and Expression Analysis (LTEA) Assay for ATP-citrate lyase (ACLY) using HepaRG (AID 2283466). The essentials:
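Differentiated HepaRG cells exposed 48 h in serum-free induction medium to eight half-log concentrations up to 100 uM in 0.5% DMSO, duplicates. Transcript measured by Fluidigm TaqMan qRT-PCR, normalized to ACTB, GAPDH, POLR2A; bidirectional fit versus DMSO.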

Read-out in assay [3]: Peroxisomal acyl-coenzyme A oxidase 1 (ACOX1) gene, ACOX1 (gene 51)
The experiment in a line: LTEA_HepaRG_ACOX1: Life Technologies and Expression Analysis (LTEA) Assay for Peroxisomal acyl-coenzyme A oxidase 1 (ACOX1) gene using HepaRG (AID 2283467). The procedure, abridged: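 HepaRG cells, plated 48 h then switched to serum-free induction medium, were exposed in duplicate for 48 h to 8-point half-log concentrations up to 100 uM in 0.5% DMSO. ACOX1 mRNA was measured by qRT-PCR, normalized to ACTB/GAPDH/POLR2A, and fitted bidirectionally versus DMSO.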

Read-out in assay [4]: Alkaline Phosphatase, Placental (ALPP) gene, ALPP (gene 250)
Nature of the assay: LTEA_HepaRG_ALPP: Life Technologies and Expression Analysis (LTEA) Assay for Alkaline Phosphatase, Placental (ALPP) gene using HepaRG (AID 2283468). The essentials: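 HepaRG cells plated 48 h, then exposed in duplicate for 48 h in serum-free induction medium to 8-point half-log series from 100 uM in 0.5% DMSO. ALPP mRNA by TaqMan qRT-PCR, normalized to ACTB/GAPDH/POLR2A; bidirectional fit versus DMSO.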

Read-out in assay [5]: Bcl-2 (BAD) gene, BAD (gene 572)
The experiment in a line: LTEA_HepaRG_BAD: Life Technologies and Expression Analysis (LTEA) Assay for Bcl-2 (BAD) gene using HepaRG (AID 2283469). The essentials: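 Differentiated HepaRG cells were exposed in duplicate in 0.5% DMSO for 48 h to eight-point half-log concentrations up to 100 uM. BAD mRNA was measured by Fluidigm TaqMan qRT-PCR, normalized to ACTB, GAPDH and POLR2A, and fitted bidirectionally against DMSO.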

Read-out in assay [6]: Bcl-2 (BAX) gene, BAX (gene 581)
The experiment in a line: LTEA_HepaRG_BAX: Life Technologies and Expression Analysis (LTEA) Assay for Bcl-2 (BAX) gene using HepaRG (AID 2283470). The procedure, abridged: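 HepaRG (human liver), 48 h exposure, duplicate wells. 8-pt curve, half-log from 100 uM, 0.5% DMSO. BAX transcript by TaqMan qRT-PCR; ACTB/GAPDH/POLR2A normalization; gain or loss vs DMSO baseline.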

Read-out in assay [7]: adenosine kinase (ADK) gene, ADK (gene 132)
Nature of the assay: LTEA_HepaRG_ADK: Life Technologies and Expression Analysis (LTEA) Assay for adenosine kinase (ADK) gene using HepaRG (AID 2283471). The essentials: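 HepaRG (human liver), 48 h chemical exposure, 8-pt half-log series, top 100 uM, 0.5% DMSO vehicle. Readout: ADK mRNA by qRT-PCR vs housekeeping genes; bidirectional curve fit relative to DMSO baseline.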

Read-out in assay [8]: Alpha-fetoprotein (AFP) gene, AFP (gene 174)
The experiment in a line: LTEA_HepaRG_AFP: Life Technologies and Expression Analysis (LTEA) Assay for Alpha-fetoprotein (AFP) gene using HepaRG (AID 2283472). The essentials: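 HepaRG, single lot; 48 h post-plating -> serum-free induction medium; cpd 8-pt, 100 uM top, half-log, 0.5% DMSO, duplicate, 48 h. RNA -> qRT-PCR AFP, norm ACTB/GAPDH/POLR2A. Bidirectional fit vs DMSO.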

Read-out in assay [9]: Apoptosis regulator Bcl-2 (Homo sapiens) (UniProt P10415)
The experiment in a line: LTEA_HepaRG_BCL2: Life Technologies and Expression Analysis (LTEA) Assay for Bcl-2 gene using HepaRG (AID 2283475). The essentials: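 HepaRG, plated 48 h then switched to serum-free induction medium; dosed 48 h, 8 conc. (max 100 uM, half-log steps), duplicate, 0.5% DMSO. Lysis in RLT, RNA isolated, TaqMan qRT-PCR for BCL2; ACTB/GAPDH/POLR2A normalisation; bidirectional fit vs DMSO.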

Read-out in assay [10]: Bcl-2 (BID) gene, BID (gene 637)
The experiment in a line: LTEA_HepaRG_BID: Life Technologies and Expression Analysis (LTEA) Assay for Bcl-2 (BID) gene using HepaRG (AID 2283476). The essentials:
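Transcript levels of BID, measured by qRT-PCR and normalized to three housekeeping genes, were fitted bidirectionally against DMSO controls. Cells were HepaRG, dosed 48 h at up to 100 uM.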

Read-out in a further assay: Caspase-3 (Homo sapiens) (UniProt P42574)
Nature of the assay: LTEA_HepaRG_CASP3: Life Technologies and Expression Analysis (LTEA) Assay for cysteine-aspartic acid protease (CASP3) using HepaRG (AID 2283477). The procedure, abridged: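 Differentiated HepaRG cells, plated 48 h, were treated in duplicate in serum-free induction medium for 48 h with eight half-log concentrations up to 100 uM in 0.5% DMSO. CASP3 mRNA measured by qRT-PCR, normalized to ACTB, GAPDH, POLR2A.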

Read-out in assay [11]: Cytochrome P450 (CYP24A1), CYP24A1 (gene 1591)
Nature of the assay: LTEA_HepaRG_CYP24A1: Life Technologies and Expression Analysis (LTEA) Assay for Cytochrome P450 (CYP24A1) using HepaRG (AID 2283478). The essentials:
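HepaRG cells plated 48 h, then exposed in duplicate in serum-free induction medium for 48 h to 8-point half-log series from 100 uM in 0.5% DMSO. CYP24A1 mRNA by Fluidigm qRT-PCR, normalized to ACTB, GAPDH, POLR2A; bidirectional fit versus DMSO.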

Read-out in assay [12]: Cytochrome P450 (CYP1A2), CYP1A2 (gene 1544)
The experiment in a line: LTEA_HepaRG_CYP1A2: Life Technologies and Expression Analysis (LTEA) Assay for Cytochrome P450 (CYP1A2) using HepaRG (AID 2283479). The procedure, abridged: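 Differentiated human HepaRG cells in serum-free induction medium exposed 48 hours in duplicate to 8 half-log concentrations from 100 uM, 0.5% DMSO. CYP1A2 mRNA quantified by qRT-PCR, normalized to ACTB, GAPDH and POLR2A; bidirectional fitting versus DMSO.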

Read-out in assay [13]: cysteine-aspartic acid protease (CASP8), CASP8 (gene 841)
Nature of the assay: LTEA_HepaRG_CASP8: Life Technologies and Expression Analysis (LTEA) Assay for cysteine-aspartic acid protease (CASP8) using HepaRG (AID 2283480). The procedure, abridged: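 Differentiated HepaRG cells in serum-free induction medium, 48 h exposure, eight-point half-log series from 100 uM in 0.5% DMSO, duplicates. CASP8 mRNA by qRT-PCR, normalized to ACTB, GAPDH, POLR2A; bidirectional fit versus DMSO.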

Read-out in assay [14]: Cytochrome P450 (CYP2B6), CYP2B6 (gene 1555)
Nature of the assay: LTEA_HepaRG_CYP2B6: Life Technologies and Expression Analysis (LTEA) Assay for Cytochrome P450 (CYP2B6) using HepaRG (AID 2283481). The essentials:
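Differentiated human HepaRG cells in serum-free induction medium, dosed in duplicate for 48 h over 8 half-log concentrations topping at 100 uM (0.5% DMSO). CYP2B6 mRNA measured by TaqMan qRT-PCR, normalized to ACTB, GAPDH, POLR2A; bidirectional fit versus DMSO.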

Read-out in assay [15]: Cytochrome P450 2C19 (Homo sapiens) (UniProt P33261)
The experiment in a line: LTEA_HepaRG_CYP2C19: Life Technologies and Expression Analysis (LTEA) Assay for CYP2C19 using HepaRG (AID 2283482). The essentials:
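Differentiated HepaRG cells in serum-free induction medium exposed 48 h in duplicate, 8 concentrations from 100 uM by half-log steps in 0.5% DMSO. CYP2C19 mRNA measured by TaqMan qRT-PCR, normalized to ACTB, GAPDH, POLR2A. Bidirectional fit versus DMSO.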

Read-out in another assay: CYP2C8 (gene 1558)
Nature of the assay: LTEA_HepaRG_CYP2C8: Life Technologies and Expression Analysis (LTEA) Assay for CYP2C8 using HepaRG (AID 2283483). The essentials: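 Differentiated HepaRG cells in serum-free induction medium exposed 48 h in duplicate to 8 half-log concentrations from 100 uM in 0.5% DMSO. CYP2C8 mRNA by qRT-PCR normalized to ACTB, GAPDH, POLR2A; bidirectional fit versus DMSO.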

Read-out in another assay: CYP2C9 (gene 1559)
The experiment in a line: LTEA_HepaRG_CYP2C9: Life Technologies and Expression Analysis (LTEA) Assay for CYP2C9 using HepaRG (AID 2283484). The essentials:
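Differentiated human HepaRG cells in serum-free induction medium were exposed 48 h to chemicals in 8-point half-log series from 100 uM (0.5% DMSO), in duplicate. CYP2C9 mRNA was measured by qRT-PCR, normalized to ACTB/GAPDH/POLR2A, with bidirectional fitting versus DMSO.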

Read-out in another assay: BCL2L11 (gene 10018)
The experiment in a line: LTEA_HepaRG_BCL2L11: Life Technologies and Expression Analysis (LTEA) Assay for Bcl-2 (BCL2L11) gene using HepaRG (AID 2283473). The essentials:
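Differentiated human HepaRG cells were exposed 48 h in serum-free induction medium to eight half-log concentrations up to 100 uM in 0.5% DMSO, in duplicate. BCL2L11 mRNA was quantified by TaqMan qRT-PCR, normalized to ACTB, GAPDH and POLR2A; induction or repression fitted versus DMSO.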

Read-out in assay [16]: Apolipoprotein A-V (APOA5) gene, APOA5 (gene 116519)
Nature of the assay: LTEA_HepaRG_APOA5: Life Technologies and Expression Analysis (LTEA) Assay for Apolipoprotein A-V (APOA5) gene using HepaRG (AID 2283474). The procedure, abridged: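 Differentiated HepaRG cells in serum-free induction medium, exposed 48 h in duplicate to eight half-log concentrations topping at 100 uM (0.5% DMSO). APOA5 mRNA by Fluidigm TaqMan qRT-PCR, normalized to ACTB, GAPDH and POLR2A; bidirectional fit versus DMSO.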

Chain of Cytochrome P450 2C19 (Homo sapiens) (P33261 whole entry, looked up): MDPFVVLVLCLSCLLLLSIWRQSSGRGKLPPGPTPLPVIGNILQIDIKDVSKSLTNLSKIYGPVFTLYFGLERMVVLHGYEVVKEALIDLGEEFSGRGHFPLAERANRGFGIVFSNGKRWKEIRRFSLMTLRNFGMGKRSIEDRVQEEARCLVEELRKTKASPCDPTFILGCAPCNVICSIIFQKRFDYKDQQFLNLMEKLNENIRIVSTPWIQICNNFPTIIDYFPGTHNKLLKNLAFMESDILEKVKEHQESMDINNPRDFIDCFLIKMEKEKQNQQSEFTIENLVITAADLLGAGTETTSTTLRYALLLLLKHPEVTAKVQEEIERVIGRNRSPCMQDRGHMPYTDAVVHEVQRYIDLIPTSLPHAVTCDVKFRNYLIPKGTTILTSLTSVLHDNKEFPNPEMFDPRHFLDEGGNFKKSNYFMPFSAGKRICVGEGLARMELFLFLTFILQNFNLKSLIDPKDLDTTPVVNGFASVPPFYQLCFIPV
Chain of Apoptosis regulator Bcl-2 (Homo sapiens) (P10415 whole entry, looked up): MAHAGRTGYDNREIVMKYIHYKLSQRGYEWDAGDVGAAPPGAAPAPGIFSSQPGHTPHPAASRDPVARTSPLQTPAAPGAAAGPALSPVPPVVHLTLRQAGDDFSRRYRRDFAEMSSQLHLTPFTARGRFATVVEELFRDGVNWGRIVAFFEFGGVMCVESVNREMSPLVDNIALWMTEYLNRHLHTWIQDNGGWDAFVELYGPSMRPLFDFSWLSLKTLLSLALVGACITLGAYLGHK
Chain of Caspase-3 (Homo sapiens) (P42574 whole entry, looked up): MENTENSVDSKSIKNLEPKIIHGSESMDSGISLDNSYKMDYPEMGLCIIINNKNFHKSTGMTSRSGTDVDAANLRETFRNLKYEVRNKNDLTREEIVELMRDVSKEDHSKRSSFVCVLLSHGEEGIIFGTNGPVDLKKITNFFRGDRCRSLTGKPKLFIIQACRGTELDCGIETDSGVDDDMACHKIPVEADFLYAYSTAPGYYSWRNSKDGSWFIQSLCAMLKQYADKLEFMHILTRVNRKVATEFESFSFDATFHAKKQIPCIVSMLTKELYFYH
Chain of Broad substrate specificity ATP-binding cassette transporter ABCG2 (Homo sapiens) (Q9UNQ0 whole entry, looked up): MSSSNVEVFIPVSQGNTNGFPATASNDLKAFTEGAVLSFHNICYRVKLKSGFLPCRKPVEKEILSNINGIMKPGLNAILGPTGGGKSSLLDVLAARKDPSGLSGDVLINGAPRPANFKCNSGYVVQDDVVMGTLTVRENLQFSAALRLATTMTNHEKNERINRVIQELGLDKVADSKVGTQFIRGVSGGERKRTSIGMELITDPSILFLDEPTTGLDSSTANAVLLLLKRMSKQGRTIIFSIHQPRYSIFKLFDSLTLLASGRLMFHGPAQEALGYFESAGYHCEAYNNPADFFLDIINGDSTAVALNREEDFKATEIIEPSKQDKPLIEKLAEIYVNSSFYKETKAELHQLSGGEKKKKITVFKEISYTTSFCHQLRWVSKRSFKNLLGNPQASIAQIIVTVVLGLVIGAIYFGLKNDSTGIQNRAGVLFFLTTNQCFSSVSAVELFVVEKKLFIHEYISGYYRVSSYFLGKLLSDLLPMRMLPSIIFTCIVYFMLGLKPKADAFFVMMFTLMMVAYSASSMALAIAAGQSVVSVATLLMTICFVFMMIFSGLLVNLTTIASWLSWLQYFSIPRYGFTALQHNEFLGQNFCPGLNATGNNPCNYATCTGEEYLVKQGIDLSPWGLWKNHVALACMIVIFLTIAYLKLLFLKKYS

As a reminder, the AC50 is the midpoint of the concentration-response curve, whichever way the signal moves. As to `CCOP(=S)(OCC)SCn1c(=O)oc2cc(Cl)ccc21`, the compound was classed as inactive in [1], in assay [2], in [3], in assay [4], in [5] and in assay [6]. The outcome (in assay [7]; in [8]; in assay [9]; in [10]; with Caspase-3 (Homo sapiens); in [11]) was inactive. Moreover, the compound was called inactive (in assay [13]; in assay [15]; with CYP2C8 (gene 1558); in the assay with CYP2C9 (gene 1559)). Moreover, the AC50 was 75.3 µM (active) in assay [12] and 17.7 µM (active) in assay [14].
For the compound `CCNc1nc(Cl)nc(NC(C)C)n1`, the compound was classed as inactive in assay [3], in assay [4], in assay [5], in assay [6], in assay [7] and in [8]. For the same compound, the result (with BCL2L11 (gene 10018); in [16]; in assay [9]; in assay [10]; with Caspase-3 (Homo sapiens); in assay [11]) was inactive. Further, the compound was classed as inactive (in [13]; with CYP2C9 (gene 1559)). The concentration at half-maximal activity (AC50) in assay [12] was 50 µM (active); in assay [14], 2.34 µM (active); in assay [15], 15.2 µM (active); with CYP2C8 (gene 1558) it was 31.5 µM (active).
Regarding `COC(=O)C(C)Oc1ccc(Oc2ccc(Cl)cc2Cl)cc1` (centres undefined), the call in [1], in [2], in [4], in [5], in assay [6] and in assay [7] was inactive. The compound was called inactive (in assay [10]; with Caspase-3 (Homo sapiens); in assay [11]; in [12]; in assay [13]; in assay [14]). Moreover, the call in the assay with CYP2C8 (gene 1558) and in the assay with CYP2C9 (gene 1559) was inactive. Also, the AC50 in assay [3] is 21.7 µM (active); in [8], 79.6 µM (active); in assay [9], 50 µM (active); in assay [15], 29.4 µM (active).
